The target in assay [1] is Dual specificity protein kinase CLK3 (Homo sapiens) (UniProt P49761). To be noted: at 1 µM.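 Further: each value is the mean inhibition of CLK3.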
Assay [2] addresses Dual specificity tyrosine-phosphorylation-regulated kinase 1A (Homo sapiens) (UniProt Q13627). The note with it: at 0.1 µM.
The target is the same in assay [3]. The note with it: at 1 µM.
Assay [4] addresses Dual specificity tyrosine-phosphorylation-regulated kinase 1B (Homo sapiens) (UniProt Q9Y463). To be noted: at 0.1 µM.
Assay [5] has the same target. To be noted: at 1 µM.
In assay [6] the target is T1, Dual specificity tyrosine-phosphorylation-regulated kinase 2 (Homo sapiens) (UniProt Q92630).
T1 sequence (whole entry): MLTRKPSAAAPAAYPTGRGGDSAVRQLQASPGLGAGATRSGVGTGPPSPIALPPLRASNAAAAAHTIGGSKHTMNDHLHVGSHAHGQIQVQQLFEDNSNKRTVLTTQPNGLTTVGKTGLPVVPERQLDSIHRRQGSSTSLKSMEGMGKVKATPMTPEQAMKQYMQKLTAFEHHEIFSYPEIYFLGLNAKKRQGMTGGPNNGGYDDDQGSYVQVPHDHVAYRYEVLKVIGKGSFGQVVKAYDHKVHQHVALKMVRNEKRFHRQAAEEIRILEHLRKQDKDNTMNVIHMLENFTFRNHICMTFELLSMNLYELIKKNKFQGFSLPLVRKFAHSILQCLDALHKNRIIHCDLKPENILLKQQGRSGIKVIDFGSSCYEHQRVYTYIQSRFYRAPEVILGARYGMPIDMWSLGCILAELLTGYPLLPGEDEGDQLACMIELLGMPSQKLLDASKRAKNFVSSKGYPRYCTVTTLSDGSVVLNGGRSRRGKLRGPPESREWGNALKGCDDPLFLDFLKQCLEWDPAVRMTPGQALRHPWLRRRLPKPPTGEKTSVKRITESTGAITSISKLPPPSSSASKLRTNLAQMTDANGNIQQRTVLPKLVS
To be noted: at 0.1 µM.

For assay [7], the target named is T1, Dual specificity tyrosine-phosphorylation-regulated kinase 2 (Homo sapiens). The note with it: at 1 µM.
In assay [8] the target is Glycogen synthase kinase-3 alpha (Homo sapiens) (UniProt P49840). To be noted: at 0.1 µM.
Assay [9] shares this target. The note with it: at 1 µM.
The target of assay [10] is Glycogen synthase kinase-3 beta (Homo sapiens) (UniProt P49841). The note with it: at 0.1 µM.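 Further: values are mean percent inhibition of GSK3B activity, from the GSK Published Kinase Inhibitor Set (PKIS) screening dataset.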
Chain of Glycogen synthase kinase-3 beta (Homo sapiens) (P49841 whole entry, looked up): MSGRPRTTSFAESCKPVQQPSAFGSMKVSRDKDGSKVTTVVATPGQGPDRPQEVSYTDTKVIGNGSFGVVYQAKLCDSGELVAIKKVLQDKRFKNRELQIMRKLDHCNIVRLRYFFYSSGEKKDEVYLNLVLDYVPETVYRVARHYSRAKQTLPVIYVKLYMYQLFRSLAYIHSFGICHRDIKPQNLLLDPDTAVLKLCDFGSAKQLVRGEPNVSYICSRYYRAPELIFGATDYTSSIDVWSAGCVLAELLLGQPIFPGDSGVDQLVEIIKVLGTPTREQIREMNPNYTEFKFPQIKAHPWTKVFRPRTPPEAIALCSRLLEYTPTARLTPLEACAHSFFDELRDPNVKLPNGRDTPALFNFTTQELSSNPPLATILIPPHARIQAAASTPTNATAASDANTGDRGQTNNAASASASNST

Chain of Glycogen synthase kinase-3 alpha (Homo sapiens) (P49840 2-483 limits assumed): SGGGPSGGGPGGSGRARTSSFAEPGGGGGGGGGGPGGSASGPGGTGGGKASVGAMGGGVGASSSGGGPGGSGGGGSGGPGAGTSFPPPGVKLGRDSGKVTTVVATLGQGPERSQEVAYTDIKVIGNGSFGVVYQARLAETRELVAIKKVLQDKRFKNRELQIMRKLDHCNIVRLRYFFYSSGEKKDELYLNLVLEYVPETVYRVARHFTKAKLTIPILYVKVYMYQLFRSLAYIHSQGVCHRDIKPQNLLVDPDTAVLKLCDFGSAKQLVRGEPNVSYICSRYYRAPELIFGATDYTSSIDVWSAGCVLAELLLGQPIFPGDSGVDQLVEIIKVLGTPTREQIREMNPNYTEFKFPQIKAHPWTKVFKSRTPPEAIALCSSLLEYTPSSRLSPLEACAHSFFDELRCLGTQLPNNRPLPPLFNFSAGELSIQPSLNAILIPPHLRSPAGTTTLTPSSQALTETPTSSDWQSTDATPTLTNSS
Chain of Dual specificity tyrosine-phosphorylation-regulated kinase 1B (Homo sapiens) (Q9Y463 whole entry, looked up): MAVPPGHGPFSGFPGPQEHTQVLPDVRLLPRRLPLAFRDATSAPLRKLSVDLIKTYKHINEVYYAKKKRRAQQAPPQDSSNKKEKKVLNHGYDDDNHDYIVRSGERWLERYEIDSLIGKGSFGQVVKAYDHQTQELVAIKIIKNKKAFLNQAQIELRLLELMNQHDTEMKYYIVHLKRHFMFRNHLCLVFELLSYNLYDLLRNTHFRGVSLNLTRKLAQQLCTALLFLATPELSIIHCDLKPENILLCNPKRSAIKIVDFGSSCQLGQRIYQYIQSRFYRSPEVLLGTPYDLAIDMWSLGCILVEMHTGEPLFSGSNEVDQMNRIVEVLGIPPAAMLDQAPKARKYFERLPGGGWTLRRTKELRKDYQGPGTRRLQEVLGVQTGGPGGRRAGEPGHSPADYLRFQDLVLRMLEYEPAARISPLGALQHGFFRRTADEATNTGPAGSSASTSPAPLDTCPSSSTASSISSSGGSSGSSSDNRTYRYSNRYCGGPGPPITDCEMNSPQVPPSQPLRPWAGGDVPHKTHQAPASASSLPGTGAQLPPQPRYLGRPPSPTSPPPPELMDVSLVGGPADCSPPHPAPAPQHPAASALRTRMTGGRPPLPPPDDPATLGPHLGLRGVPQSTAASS
Chain of Dual specificity protein kinase CLK3 (Homo sapiens) (P49761 whole entry, looked up): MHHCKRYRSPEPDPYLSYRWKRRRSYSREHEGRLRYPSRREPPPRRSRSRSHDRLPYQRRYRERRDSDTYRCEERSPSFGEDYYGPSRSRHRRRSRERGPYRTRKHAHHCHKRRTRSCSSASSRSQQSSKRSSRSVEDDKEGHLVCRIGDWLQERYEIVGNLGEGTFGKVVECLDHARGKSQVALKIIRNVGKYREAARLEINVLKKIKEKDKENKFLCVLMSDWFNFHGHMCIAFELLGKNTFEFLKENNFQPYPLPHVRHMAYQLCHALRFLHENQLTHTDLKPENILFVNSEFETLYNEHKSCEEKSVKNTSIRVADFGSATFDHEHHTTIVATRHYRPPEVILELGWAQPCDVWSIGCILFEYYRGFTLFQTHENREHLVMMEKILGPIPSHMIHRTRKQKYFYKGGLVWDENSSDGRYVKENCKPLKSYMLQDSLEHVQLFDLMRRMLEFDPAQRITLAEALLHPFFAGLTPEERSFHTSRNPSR

In general, inhibition refers to the drop in the measured response relative to a control, in per cent. In the case of `Cc1ccc2c(c1)/C(=N/Nc1ccc(S(N)(=O)=O)cc1)C(=O)N2`, the inhibition was -0.91% in [1]; -1.04% in assay [2]; 2.94% in assay [3]; -1.01% in assay [4]; 1.94% in assay [5]; 0.43% in [6]. In addition, the inhibition in [7] was -0.62%; in [8], 4.1%; in assay [9], 31.3%; in assay [10], 1.9%.
Regarding `OCc1ccc(-c2nc(-c3ccccn3)c(-c3ccc4c(c3)OCO4)[nH]2)cc1`, the inhibition in [1] came out at 2.95%; in [2], 1.82%; in assay [3] it was 4.86%; in assay [4] it was 0.33%; in [5], 0.97%; in [6] it was 2.62%. The inhibition was determined as 3.63% in [7], 2.15% in [8], 4.5% in assay [9] and 2.21% in assay [10].
For `CCn1c(-c2nonc2N)nc2c(C#CC(C)(C)O)nc(OCCNC)cc21`, the inhibition in [1] is 0.43%; in assay [2], 2.71%; in assay [3], 2.94%; in [4], -0.33%; in assay [5] it was -0.29%; in assay [6] it was 5.86%. The inhibition was found to be 5.26% in [7], 11.6% in assay [8], 49.9% in [9] and 8.59% in [10].
Take `CCOc1nccc2c1nc(-c1nonc1N)n2CC`: the inhibition came to 2.9% in assay [1]; 1.13% in [2]; 3.41% in [3]; 0.32% in [4]; 2.83% in [5]; 1.54% in [6]. For the same molecule, the inhibition was 2.84% in assay [7], 3.1% in assay [8], 10.2% in [9] and 3.37% in assay [10].
As to `CN(C)c1cc2c(Nc3ccc4c(cnn4Cc4ccccc4)c3)ncnc2cn1`, the inhibition in assay [1] came to 1.41%; in assay [2], 2.17%; in assay [3], 6.83%; in [4] it was 1.02%; in assay [5], 3.5%; in assay [6], 2.42%. Moreover, the inhibition is 2.63% in assay [7], 1.84% in assay [8], 5.95% in assay [9] and 1.16% in assay [10].
Regarding `CN(C)C(=O)O[C@H]1CN[C@H](C#Cc2cc3ncnc(Nc4ccc(OCc5cccc(F)c5)c(Cl)c4)c3s2)C1`, the inhibition in [1] amounted to 1.86%; in assay [2] it was 1.54%; in [3], 3.38%; in [4], 0.21%; in assay [5], 0.78%; in assay [6] it was 2%. Moreover, the inhibition amounted to 2.24% in [7], 1.64% in assay [8], 5.51% in [9] and 1.31% in assay [10].
Turning to `CC(C)c1ccc2c(c1)NC(=O)/C2=N/Nc1ccc(S(N)(=O)=O)cc1`, the inhibition was -0.08% in [1]; 0.62% in assay [2]; 2.99% in assay [3]; 3.56% in assay [4]; 4.99% in assay [5]; 0.96% in assay [6]. Also, the inhibition in [7] was -0.44%; in assay [8], 4.22%; in assay [9], 16.5%; in assay [10] it was 4.19%.
With `CCn1c(-c2nonc2N)nc2ccc(F)cc21`, the inhibition in assay [1] is 1.23%; in assay [2], 5.13%; in assay [3], 10.8%; in assay [4], -0.23%; in assay [5], 1.12%; in assay [6], 4.17%. The inhibition in assay [7] amounted to 4.15%; in assay [8], 3.78%; in [9], 4.96%; in [10], 3%.
`c1ccc(Nc2ncc(-c3ccccc3)o2)cc1`: the inhibition in assay [1] is 1.62%; in assay [2] it was 3.02%; in assay [3], 2.66%; in assay [4], -0.02%; in [5], 1.13%; in assay [6], 4.52%. In addition, the inhibition in [7] came out at 5.66%; in assay [8], 4.96%; in [9] it was 15.8%; in assay [10], 5.53%.
For `CCS(=O)(=O)c1ccc(OC)c(Nc2ncc(-c3cccc(OC)c3)o2)c1`, the inhibition came to 13.2% in [1]; 8.22% in assay [2]; 41.4% in assay [3]; 6.86% in assay [4]; 37.7% in assay [5]; 3.86% in assay [6]. For the same molecule, the inhibition in [7] was found to be 18.4%; in [8], 1.96%; in [9], 9.4%; in assay [10], 2.23%.
As for `NC(=O)c1cccc(Nc2nccc(Nc3cccc(F)c3)n2)c1`, the inhibition in assay [1] is 2.19%; in assay [2], 0.47%; in [3], 0.26%; in assay [4], 0.64%; in assay [5] it was -0.2%; in [6], 1.36%. The inhibition in [7] amounted to 1.82%; in [8] it was 3.82%; in assay [9] it was 21%; in assay [10], 2.25%.
Take `N#Cc1cccc(Nc2nccc(-c3cnn4ncccc34)n2)c1`: the inhibition in [1] came to 78.4%; in assay [2] it was 81.7%; in [3], 86.4%; in assay [4], 81.3%; in assay [5] it was 86.5%; in [6], 20.3%. For the same molecule, the inhibition in assay [7] was determined as 71.5%; in [8], 85.3%; in assay [9] it was 89.5%; in assay [10] it was 84.1%.
For the molecule `O=S(=O)(CCOCc1ccc(-c2ccc3ncnc(Nc4ccc(OCc5cccc(F)c5)c(Cl)c4)c3c2)o1)c1ccccc1`, the inhibition was 0.14% in assay [1]; 1.15% in [2]; 1.59% in [3]; -0.1% in assay [4]; 2.9% in assay [5]; 0.96% in assay [6]. Also, the inhibition came out at 2.34% in assay [7], 2.99% in assay [8], 5.63% in assay [9] and 2.14% in assay [10].
As for `Cc1ccc2c(-c3ccnc(Nc4ccc5c(c4)OCCO5)n3)c(-c3ccc(C(F)(F)F)cc3)nn2n1`, the inhibition is 0.07% in assay [1]; 0.1% in [2]; 2% in assay [3]; -0.58% in assay [4]; 1.39% in [5]; -0.27% in [6]. Further, the inhibition in assay [7] was -1.15%; in assay [8], 5.44%; in assay [9], 10.5%; in assay [10] it was 4.65%.
As to `O=C1Nc2ccccc2/C1=C/Nc1ccc2[nH]c(=O)[nH]c2c1`, the inhibition stood at 4.44% in assay [1]; 6.01% in assay [2]; 23.3% in assay [3]; 2.68% in [4]; 16.1% in [5]; 4.31% in [6]. Further, the inhibition came to 11.1% in [7], 3.7% in [8], 14.4% in assay [9] and 2.99% in assay [10].
Take `NC(=O)c1sc(-n2cnc3ccccc32)cc1OCc1ccccc1Br`: the inhibition in assay [1] was 0.92%; in assay [2], 2.9%; in assay [3], 4.57%; in assay [4], 0.66%; in [5], 2.25%; in assay [6], 3.45%. For the same molecule, the inhibition in assay [7] is 5.8%; in assay [8], 5.13%; in assay [9], 11.9%; in assay [10], 4.55%.
Take `ON=C1CCc2cc(-c3nc(C4CCNCC4)[nH]c3-c3ccncc3)ccc21`: the inhibition was 0.22% in assay [1]; -0.17% in assay [2]; 1.12% in assay [3]; 0.17% in assay [4]; -0.11% in [5]; -0.01% in [6]. Moreover, the inhibition is 1.2% in assay [7], 1.4% in assay [8], 5.93% in assay [9] and 0.85% in assay [10].
